Source: PubChem BioAssay (National Center for Advancing Translational Sciences (NCATS))
Rows were chosen to be rich in hits. Some 6.8% of all compounds tested hit in one or more screens of this group.
KB-V1 MDR tox: kills drug-selected multidrug resistant KB-V1 cells | KB-V1 MDR cells viability, CellTiter-Glo, 72 h | Potency, µM (highest dose often 46.1 µM), hits mostly cytotoxic | 3.4% of 400,000 active | AID 1347076; note: % is set by controls: 0 for no effect and ±100 for the full control effect; nearly all actives have a fitted effect of over 60% in size
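Drug-selected KB-V1 cells, grown in DMEM lacking phenol red with 10% FBS, receive compound titrations; after three days at 37 degrees C, surviving cell ATP is quantified by CellTiter-Glo luminescence and responses normalized and curve-fitted.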
KB-3-1 cytotox: KB-3-1 parental cell cytotoxicity; KB-3-1 viability, CellTiter-Glo ATP luminescence, 72 h; Potency, µM (series often up to 46.1 µM), most hits filed as cytotoxic; 1.4% of 400,000 active; note: % is set by controls: 0 for no effect and ±100 for the full control effect; nearly all actives have a fitted effect of over 60% in size
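Cytotoxicity measured as CellTiter-Glo luminescence after 72 h at 37 C. Compound titrations were pinned onto drug-naive KB-3-1 parental adenocarcinoma cells grown in DMEM with 10% FBS, and normalized data fitted to concentration-response curves.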
PINK1 expr mod: changes PINK1 expression. PINK1 immunofluorescence, high-content cytometry, 24 h. Potency, µM (doses to about 76.6 µM), without a hit: top-dose activation (PINK1 increase), most hits filed as activators. AID 624263. 0.2% of 410,000 active; active = well fitted activation curve with a large enough effect; inconclusive = small, poorly fitted or top-dose-only effect; cell line not stated here; note: % of control where 0% means no effect; nearly all actives have a fitted effect of over 65% in size
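PINK1 protein, normally rapidly degraded, was detected by immunofluorescence after 24 hour compound treatment of a stable cell line. Titration data (5 concentrations) came from laser-scanning cytometry, with CCCP-treated wells as controls.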
SW480 rereplic: DNA re-replication induction in SW480 cells; Potency, µM (titrated, usually from 46.1 µM), for the others: top-dose re-replication activation, most hits filed as activators; SW480 DNA re-replication, Hoechst DNA content imaging, 48 h; 1.8% of 340,000 active; note: % of control where 0% means no effect; nearly all actives have a fitted effect of over 55% in size
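Per well, 250 cells were exposed to pinned compound for 48 hr. Nuclear DNA was visualised with Hoechst (40 min, 37 C) and total object intensity recorded by fluorescence scanning.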
TSG101-PTAP inh: blocks PTAP/TSG101 interaction to inhibit HIV-1 budding; Q99816; Fluorescence polarization, FITC-PTAP peptide / Tsg101 binding; Potency, µM (titrated, usually from 115 µM), for the others: at the highest dose activity change, negative = inhibition, actives largely listed as inhibitors; 340,000 tested, under 10 active; AID 493005; active = well fitted inhibition curve with a large enough effect in the main read-out, with a control signal flat, not every such curve was filed as active; inconclusive = small, poorly fitted or top-dose-only effect, or effect the other way, or a change in a side signal; inactive = no such curve, though single readings can be large or run the other way; note: % of control where 0% means no effect
Target sequence (Q99816 whole entry, looked up): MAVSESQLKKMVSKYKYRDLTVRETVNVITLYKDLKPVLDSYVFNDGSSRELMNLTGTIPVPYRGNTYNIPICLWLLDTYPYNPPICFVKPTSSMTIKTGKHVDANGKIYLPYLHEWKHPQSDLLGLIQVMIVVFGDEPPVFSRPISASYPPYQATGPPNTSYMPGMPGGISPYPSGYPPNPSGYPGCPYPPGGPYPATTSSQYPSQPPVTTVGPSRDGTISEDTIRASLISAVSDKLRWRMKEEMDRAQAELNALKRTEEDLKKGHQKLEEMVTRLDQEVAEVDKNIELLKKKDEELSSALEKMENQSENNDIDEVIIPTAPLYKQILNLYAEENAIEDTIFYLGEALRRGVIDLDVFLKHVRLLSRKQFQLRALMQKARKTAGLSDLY
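Tsg101 binding domain (10 uM final) was mixed with compound and a FITC-labeled PTAP peptide (50 nM final) in HEPES pH 7.5 buffer with NaCl, Tween 20, EDTA and TCEP; fluorescence polarization was read after 20 min at r.t.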
MCF10A rereplic: induces DNA re-replication in MCF 10a normal breast cells; MCF 10A DNA re-replication, Hoechst nuclear intensity, 48 h; Potency, µM (series often up to 46.1 µM), inactives show at the top dose activity, positive = re-replication, most hits filed as activators; 2.9% of 350,000 active; note: % of control where 0% means no effect; nearly all actives have a fitted effect of over 50% in size
The depositor's hits bear a star; i = inactive; ? = inconclusive; . = no result shown; ! = not active in a repeat; [ ] = remark or other dose. Unless noted, calls come from the whole dose curve; as a rule, active = well fitted curve in the direction sought with a large enough effect; inconclusive = small, poorly fitted or top-dose-only effect, or another doubt; inactive = no such curve, though single readings can be large; an effect the other way counts as inactive or inconclusive. Potency is the fitted concentration of half-maximal effect.

SMILES	KB-V1 MDR tox	KB-3-1 cytotox	PINK1 expr mod	SW480 rereplic	TSG101-PTAP inh	MCF10A rereplic
Cc1cc(/C=C(\C#N)C(=O)Nc2ccccc2)c(C)n1-c1ccc2c(c1)OCO2	?	i	?	3.66µM*	3.1%	?
COc1ccc(NC(=O)CN2C(=O)COc3ccc(S(=O)(=O)N4CCCCC4)cc32)cc1Cl	.	.	0.7%	.	.	.
COc1ccc(CCn2c(=N)c(C(=O)NCC3CCCO3)cc3c(=O)n4ccccc4nc32)cc1OC (stereo not given)	i	i	1.3%	?	1.6%	2.7%
COC1=C(OC)C(=O)C(C/C=C(\C)CC/C=C(\C)CC/C=C(\C)CC/C=C(\C)CC/C=C(\C)CC/C=C(\C)CC/C=C(\C)CC/C=C(\C)CC/C=C(\C)CCC=C(C)C)=C(C)C1=O	.	.	.	1.2%	.	-0.1%
COc1ccc(-c2nn(-c3ccccc3)cc2/C=N/NC(=S)NC(C)C)cc1OC	?	i	6.3%	?	-3.1%	-31.0%
O=C(Nc1nc2c(F)cccc2s1)c1ccc2c(c1)OCCO2	i	i	2.0%	.	.	.
CCCc1nc2cccnc2n1C1CCN(C(=O)Cn2nccc2C)CC1	.	.	0.4%	.	.	.
CC(C)Oc1ccc(C(CCN)C2CCCCC2)cc1 (stereo not given)	16.4µM*	?	-2.2%	?	-12.3%	?
CCOC(=O)c1c(-c2ccccc2)csc1NC(=O)c1nc(S(=O)(=O)CC)ncc1Cl	.	.	5.0%	.	.	.
O=C(CN1C(=O)/C(=C/c2ccccc2F)SC1=S)NC1C=CS(=O)(=O)C1 (stereo not given)	?	i	0.5%	-2.9%	-4.1%	8.1%
COc1cc(C2CC(c3ccccc3)=NN2c2ccccc2)ccc1OCC(=O)O (stereo not given)	?	i	-2.6%	16.4µM*	-3.5%	4.11µM*
O=C(CCN1CCN(c2ccccc2)CC1)N/N=C/c1ccccc1OC(F)F	i	i	3.2%	3.26µM*	-1.2%	9.9%
O=C(O)C1C2C=CC(C2)C1C(=O)NCCC1=CCCCC1 (stereo not given)	i	i	7.6%[38.3 µM]	-3.0%	-3.3%	?
COC(=O)c1ccccc1NC(=O)N1CCC(n2c(C)nc3cccnc32)CC1	i	i	-1.1%	.	.	.
CC(C)CNc1nc(N)c([N+](=O)[O-])c(N2CCCCCC2)n1	9.2µM*	18.4µM*	0.1%	16.3%	-7.4%	?
COc1ccc(-n2nc(C(=O)Nc3ccc(C)cn3)c3c4ccccc4n(C)c3c2=O)cc1	i	i	-0.1%	.	.	.
Cc1ccc(-n2nc3ccc(NC(=O)/C=C/c4ccco4)cc3n2)cc1	?	i	?	?	-5.3%	11.6µM*
Cc1ccc(S(=O)(=O)c2c(C)nn(C(C)(C)C)c2OC(=O)c2cccs2)cc1	i	i	?	-4.7%	-4.3%	18.4µM*
CC(CCc1ccccc1)NC(=O)C1CCCN(C(=O)c2cc3sccc3n2C)C1 (stereo not given)	i	i	13.7%[38.3 µM]	5.7%	-12.5%	5.2%
O=C(NCCCOc1cccc(CN2CCCCC2)c1)c1ccc(Cl)c(Cl)c1	i	i	8.6%	29.1µM*	-1.0%	?
COCCNC(=O)C(=O)NCC(c1cccnc1)N1CCN(c2ccccc2)CC1 (stereo not given)	i	i	0.6%	.	.	.
Cc1c(C(=O)NCc2ccc(F)cc2)sc2ncnc(NCC3CCCO3)c12 (stereo not given)	.	.	1.1%	.	.	.
O=C(Nc1ccc(N2CCN(C(=O)c3cccs3)CC2)cc1)c1ccccc1Cl	?	16.4µM*	2.9%	23.1µM*	0.0%	?
CCCCCc1ccc(-c2cn(Cc3ccc(C(=O)c4ccccc4)cc3)nn2)cc1	7.31µM*!	7.31µM*!	6.6%	-1.7%	-3.6%	?
Cc1c(C(=O)NNC(=O)c2csc(N3CCOCC3)n2)oc2ccccc12	i	i	0.9%	0.9%	-6.5%	14.6µM*
SMILES	KB-V1 MDR tox	KB-3-1 cytotox	PINK1 expr mod	SW480 rereplic	TSG101-PTAP inh	MCF10A rereplic
COC(=O)C1=C[C@@H](C(=O)OC)[C@@H]2C3=C(C(=O)C2(C)C)[C@H](C)n2c(=O)n(-c4ccccc4)c(=O)n2[C@@H]3C1	i	i	0.7%	5.17µM*	-1.1%	?
O=S(=O)(c1ccc(SCCOc2ccccc2)nc1)N1CCCC1	i	i	0.6%	-3.2%	1.2%	1.4%
CCOc1ccc(CNC(=O)C2CCCN(c3nc4c(C)cc(C)cc4s3)C2)cc1 (stereo not given)	i	i	1.7%	.	.	.
COc1ccc(C=CC(=O)c2ccc3cc(OC)c(OC)cc3c2)cc1OC	i	?	-1.8%	.	.	.
CCOc1ccc(C(=O)COC(=O)c2cc([N+](=O)[O-])ccc2N2CCOCC2)cc1	?	?	5.4%	4.11µM*	-5.3%	?
COCCn1c(COc2ccc(OC)cc2)nc2ccccc21	8.2µM*	i	-0.3%	-1.8%	-9.9%	-0.6%
CCc1cc(=O)oc2c(CN3CCCC3)c(O)c(Cl)cc12	i	i	4.7%[38.3 µM]	9.8%	-7.3%	?
COc1ccc(NC(=O)c2ccco2)cc1NC(=O)c1ccc(OC(C)C)cc1	i	i	-0.5%	.	.	.
CC(C)c1nnc(NC(=O)c2cccs2)s1	i	i	0.9%	-1.6%	-5.1%	-1.9%
COc1cccc2c1OC1(CCN(C(C)C)CC1)N1N=C(c3cccnc3)CC21 (stereo not given)	i	i	-1.4%	-2.3%	0.0%	7.4%
Clc1ccc[n+](CCCCC[n+]2cccc(Cl)c2)c1	i	i	.	.	.	.
CCN(CC(=O)Nc1ccc(OC)cc1)CC(=O)Nc1ccc(Br)cc1F	i	i	4.2%	-25.9%	-8.3%	-26.1%
Cc1ccc(C(=O)/C=C\NCc2ccccc2)cc1	i	i	-1.0%	-10.2%	-0.7%	?
Cc1cccc(CCNc2ncnc3onc(-c4ccc(Cl)cc4)c23)c1	20.6µM*	i	3.1%	.	.	.
CNc1ccc(Br)cc(C(=O)/C=C/c2ccc(Cl)cc2Cl)c1=O	?	?	6.9%	?	1.0%	4.61µM*
NC(C(=O)O)C(O)C(=O)O (stereo not given)	.	.	2.3%	.	.	.
O=C1/C(=C/c2ccncc2)SC(=S)N1C1CCS(=O)(=O)C1 (stereo not given)	?	?	8.4%	21.0%	-5.1%	20.6µM*
COc1ccc(NC(=O)CC2C(=O)N(c3ccccc3)C(=O)N2C2CCCCC2)cc1 (stereo not given)	i	i	-0.5%	.	.	.
Cc1ccc(S(=O)(=O)N2CCN(CC(=O)N/N=C\c3ccc(Cl)c([N+](=O)[O-])c3)CC2)cc1	i	i	-1.5%	.	-2.5%	4.9%
Cc1cn2c(=O)c(S(=O)(=O)N3CCN(c4cc(Cl)ccc4C)CC3)c(C)nc2s1	i	i	-0.3%	.	.	.
